Screens (PubChem)
Luc counter = Kinase-Glo luciferase inhibition (counter-screen) | Q27757 | Kinase-Glo luciferase, ATP luminescence, 8 min | Potency, µM (titrated, usually from 38.3 µM), without a hit: at the top dose activity change, negative = inhibition, most hits filed as inhibitors | 0.28% of 200,000 active | AID 1379; further: on the % scale 0 is the no-effect control and ±100 the full control effect; nearly all actives have a fitted effect of over 60% in size
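Compounds were added to a substrate mix at pH 7.2 (50 mM imidazole, 10 uM ATP, within the enzyme's linear range), followed by Kinase-Glo detection reagent; luminescence was measured after 8 minutes at ambient temperature.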
ELG1 genotox = inducers of genotoxicity in HEK293T ELG1-luciferase cells | Potency, µM (top dose mostly 46 µM), without a hit: top-dose activity change, positive = activation, usual class: activators | 1.3% of 330,000 active | HEK293T ELG1-luciferase reporter, luminescence, 16 h | AID 504466; further: % of control where 0% means no effect; nearly all actives have a fitted effect of over 60% in size
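Genotoxicity was scored as increased ELG1-luciferase reporter signal, measured by ONE-Glo luminescence (30 min, room temperature). Compound or vehicle exposure of the HEK293T reporter cells lasted 16 hr at 37°C.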
NPC1 prom act = NPC1 promoter activation. AID 485313. Huh7 NPC1 promoter luciferase reporter, 24 h. Potency, µM (top dose mostly 9.22 µM), for inactives: at the highest dose activation, usual class: activators. 2.4% of 320,000 active; further: % of control where 0% means no effect; nearly all actives have a fitted effect of over 60% in size
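Stably transfected Huh7 (NPC1 promoter→luciferase), 1500 cells/well in Opti-MEM + 10% FBS, 2 h settle, then compound 24 h at 37 °C. Luminescence after 10 min with Amplite reagent.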
Rab9 promoter act = Rab9 promoter activation | Huh7 Rab9 promoter-luciferase reporter, luminescence, 24 h | Potency, µM (series often up to 9.22 µM), without a hit: top-dose activation, negative = inhibition, most hits filed as activators | 2.8% of 320,000 active | AID 485297; further: % of control where 0% means no effect; nearly all actives have a fitted effect of over 60% in size
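Promoter activation is measured as luciferase luminescence in Huh7 cells stably transfected with a Rab9 promoter–luciferase construct, following 24 h compound exposure at 37 °C and 10 min reagent incubation at ambient temperature.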
FLuc modulator = firefly luciferase modulation, counter-screen for miR-21 project; P08659; purified FLuc, Km substrates, luminescence inhibition; Potency, µM (doses to about 57.5 µM), without a hit: at the top dose activity change, negative = inhibition, most hits filed as inhibitors; 6.9% of 360,000 active;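 further: plate controls were vehicle for no effect and reference inhibitor for full effect; nearly all actives have a fitted effect of over 55% in size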
Target sequence (P08659 whole entry, looked up): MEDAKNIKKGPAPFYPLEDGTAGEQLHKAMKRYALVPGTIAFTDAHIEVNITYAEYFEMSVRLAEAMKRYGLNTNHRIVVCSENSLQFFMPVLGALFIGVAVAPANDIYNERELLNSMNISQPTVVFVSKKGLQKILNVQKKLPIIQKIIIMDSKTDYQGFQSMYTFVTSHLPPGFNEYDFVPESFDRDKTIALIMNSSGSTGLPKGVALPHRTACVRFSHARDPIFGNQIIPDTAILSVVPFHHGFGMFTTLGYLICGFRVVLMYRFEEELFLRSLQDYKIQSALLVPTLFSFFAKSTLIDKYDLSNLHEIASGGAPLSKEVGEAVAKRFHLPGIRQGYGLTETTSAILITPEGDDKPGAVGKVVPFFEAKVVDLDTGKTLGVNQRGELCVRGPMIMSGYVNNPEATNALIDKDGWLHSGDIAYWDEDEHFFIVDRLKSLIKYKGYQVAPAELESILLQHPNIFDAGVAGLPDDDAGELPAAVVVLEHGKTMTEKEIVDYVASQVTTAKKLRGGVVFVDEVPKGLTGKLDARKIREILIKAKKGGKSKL
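Purified P. pyralis luciferase, 10 nM final, with Km-level 10 uM D-luciferin and 10 uM ATP in 50 mM Tris acetate pH 7.5, 10 mM Mg acetate, 0.01% Tween-20, 0.05% BSA; 6-point qHTS titration about 60 µM downward; luminescence read.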
SMN2 splice enh = SMN2 splice variant enhancement | HEK293 SMN2-luciferase splicing reporter, luminescence, 30-36 h | Potency, µM (series often up to 46.1 µM), without a hit: top-dose activity change, positive = activation, usual class: activators | 2.8% of 210,000 active | AID 1458; further: % of control where 0% means no effect; nearly all actives have a fitted effect of over 55% in size
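qHTS luciferase splicing reporter: luminescence rises when SMN2 exon 7 is included in transfected HEK293 cells. Compound exposure lasted 30-36 h at 37C, with 4.5 mM final sodium butyrate as control, followed by a ONE-Glo read.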
* = called active by the depositor; [ ] = dose if it differs, or a comment. Most compounds without a hit are left out; they make up all but 7.5% or so of the library. The call rests on the fitted dose curve; in most records, active means well fitted curve in the direction sought with a large enough effect; inconclusive means small, poorly fitted or top-dose-only effect, or another doubt; inactive means no such curve, though single readings can be large; an effect the other way counts as inactive or inconclusive. Potency means the concentration at half of the fitted maximal effect.

For O=C(N/N=C/c1ccncc1)c1cccc(NC(=O)c2ccc(Cl)cc2)c1 the results were Luc counter 1.4%, ELG1 genotox 1.5%, NPC1 prom act -2.4%, Rab9 promoter act -2.8%, FLuc modulator -7.3% and SMN2 splice enh -17.8%.
COc1ccc(NC(=O)Nc2cc(NC(=O)Nc3ccc(OC)cc3)c(C)nc2C)cc1 was read as Luc counter 1.1%, ELG1 genotox 1.7%, NPC1 prom act -1.7%, Rab9 promoter act -4.6%, FLuc modulator 0.1% and SMN2 splice enh 20.2%.
O=C(/C=C/c1ccc2c(c1)OCO2)N1CCN(c2ccc(Cl)cc2)CC1 was read as Luc counter 1.9%, ELG1 genotox 2.4%, NPC1 prom act -1.5%, Rab9 promoter act -2.3%, FLuc modulator -2.8% and SMN2 splice enh -36.2%.
Screening CCc1ccc(C2CC(=O)Oc3c2c(=O)n(C)c2ccccc32)cc1 (configuration not stated) returned FLuc modulator inconclusive and SMN2 splice enh 5.8%.
`Cc1ccc2oc(/N=C(\N)NC(=O)C3CC3)nc2c1` gave ELG1 genotox inconclusive, NPC1 prom act 0.631µM*, Rab9 promoter act 0.447µM* and FLuc modulator 0.849µM*.
For C(=C\c1ccco1)/c1ccc2ccccc2n1 the results were ELG1 genotox inconclusive, NPC1 prom act inconclusive, Rab9 promoter act 3.98µM* and FLuc modulator 1.2µM*.
Screening CCC/C=C/C(C)O (configuration not stated) returned Luc counter 2.5% and SMN2 splice enh -5.8%.
CSc1nnc(-c2ccccc2SC)o1 was read as Luc counter -1.5%, ELG1 genotox 3.0%, NPC1 prom act 0.8%, Rab9 promoter act 1.4%, FLuc modulator -7.3% and SMN2 splice enh -0.1%.
Screening CCCCCCCCCCCCCCCC(=O)OCC(COP(=O)(O)O)OC(=O)CCCCCCCCCCCCCCC (configuration not stated) returned Luc counter -1.3% and SMN2 splice enh inconclusive.
For Cc1cccc(N2CCN(C(=O)CN3C(=O)COc4ccc(S(=O)(=O)N5CCC(C)CC5)cc43)CC2C)c1 (configuration not stated) the results were FLuc modulator -4.5% and SMN2 splice enh -3.1%.
`Cc1ccc(-c2nc(S(=O)(=O)c3ccc(Cl)cc3)c(N3CCCCC3)o2)cc1` gave FLuc modulator -1.0% and SMN2 splice enh -1.2%.
COc1ccc(C(=O)Nc2cccc(OC(=O)c3ccc(C)c(C)c3)c2)cc1 was read as Luc counter 3.7%, ELG1 genotox 10.3%, NPC1 prom act inconclusive, Rab9 promoter act 23.9%, FLuc modulator 10.7µM* and SMN2 splice enh inconclusive.
CNc1nc(-c2ccc3c(c2)CCN3C(=O)c2ccccc2F)cs1 was read as Luc counter -15.4%, ELG1 genotox inconclusive, NPC1 prom act 1.58µM*, Rab9 promoter act 0.562µM*, FLuc modulator 1.51µM* and SMN2 splice enh 12.6µM*.
Screening O=C(Nc1nccs1)c1ccc2c(c1)C(=O)N(Cc1cccnc1)C2=O returned ELG1 genotox -3.6%, NPC1 prom act 1.0%, Rab9 promoter act 1.7% and FLuc modulator 23.9µM*.
For Cc1ccccc1NC(=O)CSc1nnc(NC(=O)c2ccco2)s1 the results were ELG1 genotox 8.5%, NPC1 prom act 0.5%, Rab9 promoter act 9.7% and FLuc modulator 26.9µM*.
COc1ccccc1/C=C/C=N/NC(=O)c1ccccn1 was read as Luc counter -4.5%, ELG1 genotox -8.7%, NPC1 prom act 2µM*, Rab9 promoter act 1.12µM*, FLuc modulator 8.49µM* and SMN2 splice enh 11.2µM*.
For C=CCn1c(C)nnc1SCC(=O)Nc1nccs1 the results were ELG1 genotox 1.1%, NPC1 prom act inconclusive, Rab9 promoter act 0.0891µM* and FLuc modulator 4.2%.
`Nc1c(Br)cc2oc(-c3ccccc3)nc2c1Br` gave Luc counter -0.7%, ELG1 genotox inconclusive, NPC1 prom act 2.2%, Rab9 promoter act inconclusive, FLuc modulator 2.13µM* and SMN2 splice enh 12.6µM*.
For O=C(Nc1cccc(NC(=O)c2ccco2)c1)c1cccc(Br)c1 the results were ELG1 genotox -17.8%, NPC1 prom act 1.8%, Rab9 promoter act -2.7% and FLuc modulator inconclusive.
For CC(C)NC(=O)N1CCC2(CC1)CCN(C(=O)c1ccncc1)CC2 the results were Luc counter -3.2% and SMN2 splice enh -4.2%.
`Cc1ccc(C(=O)Nc2nc(=O)[nH]s2)cc1` gave Luc counter 5.0%, ELG1 genotox 5.5%, NPC1 prom act -0.8%, Rab9 promoter act 2.7%, FLuc modulator 23.9µM* and SMN2 splice enh 37.6%.
Screening CCOC(=O)Cn1c(=O)n(CC2CCCO2)c2nc(-c3ccccc3F)nc(C(N)=O)c21 (configuration not stated) returned FLuc modulator 1.3%.
CC(=C\c1ccccc1)/C=C1/SC(=O)N(CCCC(=O)Nc2ccc(C(=O)O)cc2)C1=O was read as Luc counter 1.4%, ELG1 genotox inconclusive, NPC1 prom act 17.2%, Rab9 promoter act 2.5%, FLuc modulator 16.9µM* and SMN2 splice enh 8.2%.
O=C(CSc1nnc2ccccn12)Nc1ncc(Cl)cc1Cl was read as Luc counter -1.7%, ELG1 genotox 18.4µM*, NPC1 prom act 20.2%, Rab9 promoter act inconclusive, FLuc modulator inconclusive and SMN2 splice enh inconclusive.
Screening Cc1cccc(CNC(=O)c2cc3cc(S(=O)(=O)N4CCCCC4)ccc3n2C)c1 returned FLuc modulator 0.4%.
`O=C(Nc1ccc(S(=O)(=O)N2CCOCC2)cc1)c1ccc(Br)o1` gave Luc counter -1.2%, ELG1 genotox -4.0%, NPC1 prom act 2.3%, Rab9 promoter act -6.6%[1.84 µM], FLuc modulator 0.7% and SMN2 splice enh -22.3%.
For COC(=O)c1sccc1-c1ccc(C(=O)Nc2ccccc2)o1 the results were Luc counter -4.2%, ELG1 genotox inconclusive, NPC1 prom act 3.55µM*, Rab9 promoter act 2.24µM*, FLuc modulator 7.57µM* and SMN2 splice enh inconclusive.
CCc1ccccc1S(=O)(=O)Cc1ccc(C(=O)NCCc2ccc(C)cc2)o1 was read as FLuc modulator -16.4% and SMN2 splice enh -22.2%.
CCCCOC(=O)Nc1ccc(N2CCCCC2)cc1 was read as Luc counter -0.6%, ELG1 genotox inconclusive, NPC1 prom act 2.24µM*, Rab9 promoter act 3.16µM*, FLuc modulator 3.01µM* and SMN2 splice enh 11.2µM*.
